# BioA inh: blocks M. tuberculosis BioA enzyme activity. 360,000 compounds, 0.096% hits. inhibition, % at 9.99 µM. AID 602481. purified M. tuberculosis BioA enzyme, plate reader; in the data active = inhibition above about 40%; inconclusive = no clear call, values can overlap the other calls
# PfHsp40 rescue: rescue of PfHsp40-mediated yeast toxicity; S. cerevisiae expressing PfHsp40, growth rescue, ATP luminescence; growth rescue, % at 12.5 µM; 340,000 compounds, 0.68% hits; in the data active = growth rescue above about 28%, passing the limit was not always enough; inconclusive = no clear call, values can overlap the other calls;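 note: yeast W303a lacking pdr1 and pdr3 grown in galactose medium; growth measured after three days at 30 °C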
# PrP UTR inh: inhibition of PrP 5' UTR reporter expression | cell-based PrP 5' UTR mRNA reporter, plate reader | inhibition, % (no concentration beside the values) | 340,000 compounds, 0.35% hits | AID 488862; in the data active = inhibition above about 52%; note: 0 = median of the neutral control wells
# FadD28 FP inh: M. tuberculosis FadD28 bisubstrate binding inhibition | FadD28 bisubstrate probe binding, fluorescence polarization | inhibition, % at 12.5 µM | 360,000 compounds, 0.22% hits; in the data active = inhibition above about 8.5%, passing the limit was not always enough; inconclusive = no clear call, values can overlap the other calls
# TcdB inh: TcdB glycohydrolase inhibition; P18177; TcdB glycohydrolase enzymatic assay, plate reader; inhibition, % at 9.99 µM; 350,000 compounds, 0.24% hits; in the data active = inhibition above about 10%
# * = called active by the depositor; ? = inconclusive; . = no result shown. This is a sample that favours compounds with a hit; in the whole collection about 1.1% have one here.
SMILES,BioA inh,PfHsp40 rescue,PrP UTR inh,FadD28 FP inh,TcdB inh
CCOC(=O)N1CCN(S(=O)(=O)c2ccc(C(=O)Nc3nnc(CC)o3)cc2)CC1,-1,-1,-27,0,.
COCCNC(=O)C[C@@H]1C[C@H]2c3cc(NS(=O)(=O)c4ccccc4)ccc3O[C@H]2[C@@H](CO)O1,0,.,.,.,-1
O=C1c2ccccc2NC(c2ccc(-c3ccc(C(F)(F)F)cc3)o2)N1O (centres undefined),1,279*,23,-7,1
c1ccc(-c2nc(NCc3cccnc3)c3oc4ccccc4c3n2)cc1,4,48*,-12,-13,.
N/C(=N\N=C/c1ccc(-c2ccc(O)c(C(=O)O)c2)o1)N[N+](=O)[O-],2,0,-21,12*,.
C[C@@H]1CN([C@H](C)CO)C(=O)c2cc(C#Cc3cccnc3)cnc2O[C@@H]1CN(C)C(=O)CN(C)C,3,.,.,.,0
CCNC(=O)C[C@H]1CC[C@H]2[C@H](COc3ccc(NC(=O)c4cccs4)cc3C(=O)N2C)O1,-1,.,.,.,0
CC(=O)Oc1c(C)c(=O)n(C)c2ccccc12,-1,-3,-18,1,0
CC1(C)CC(=O)C(C=Nc2ccc(N)cc2)=C(O)C1,.,0,5,-8,13*
COc1ccc(CNC(=O)Cc2cn(C)c3ccccc23)c(OC)c1,1,0,-22,-1,28*
O=C1CCCn2cc(nn2)COCC2CCCN12 (centres undefined),.,.,.,.,-1
O=C(CCN1CCCCC1)N[C@@H]1CC[C@@H](CCNC(=O)c2cc(Cl)cc(Cl)c2)O[C@@H]1CO,-1,.,.,.,0
CN(C)c1ccc(NC(=O)/C=C/c2c(Cl)cccc2Cl)cc1,.,-2,-108,0,13*
C[C@@H]1CN([C@H](C)CO)S(=O)(=O)c2ccc(C#CC(C)(C)O)cc2O[C@H]1CN(C)Cc1ccc(-c2ccccc2)cc1,-4,.,.,.,0
N#C[C@@H]1[C@H](c2ccccc2)[C@H](CO)N1C(=O)Nc1cccc(F)c1,29,.,.,.,-1
COc1ccc(S(=O)(=O)N[C@H]2C=C[C@H](CC(=O)O)O[C@H]2CO)cc1,.,.,.,.,1
Cn1c(/C(C#N)=C/c2cccc(O)c2)nc2ccccc21,0,-1,-40,-3,3
Cn1c(=O)c2c(nc(N3CCOCC3)n2CCSc2ncccn2)n(C)c1=O,-4,-1,-4,1,17*
Nc1cc(-c2ccccc2)ccc1O,0,37*,-34,-5,.
COc1cc2[nH]c(=S)n(Cc3cccs3)c(=O)c2cc1OC,0,1,-13,0,25*
COc1ccc(NC(=O)N(C)C[C@@H]2Oc3ccc(N(C)C)cc3CC(=O)N([C@H](C)CO)C[C@H]2C)cc1,-2,.,.,.,-10
CC1=C(C#N)C(=O)NC(=O)/C1=C\c1ccc(-c2cc(C)c(C)cc2[N+](=O)[O-])o1,3,5,-13,15*,0
CCCCC#Cc1ccc2c(c1)COc1c3ccccc3nn1-2,0,2,-9,1,-4
C[C@@H]1CN([C@H](C)CO)S(=O)(=O)c2ccc(-c3ccc(C(=O)N(C)C)cc3)cc2O[C@H]1CN(C)Cc1ccccc1C(=O)O,-1,.,.,.,1
COc1cc(/C=C2/C(=O)c3cccc([N+](=O)[O-])c3C2=O)c(Br)cc1O,.,1,-9,10*,.
SMILES,BioA inh,PfHsp40 rescue,PrP UTR inh,FadD28 FP inh,TcdB inh
COc1ccccc1C(=O)N1C[C@@H]2[C@H](c3ccccc31)[C@H](CO)N2C(=O)Cc1ccccc1,-2,.,.,.,0
O=C1NC(=S)SC1=Cc1cc(Br)ccc1O,.,3,-1,12*,1
N/C(=N\OC(=O)c1cc(Br)ccc1Cl)c1ccccn1,.,2,-82,-2,2
COc1c(OC(C)=O)c(=O)n2c3ccccc3c3ccnc1c32,-1,27*,-3,-4,-1
C/C=C(/C)C(=O)Nc1cccc(C2=NOC3(C2)C[C@H](C(N)=O)N(C(=O)c2ccccc2)C3)c1 (some centres undefined),0,0,2,1,0
CCOc1cccc(/C=C/c2ccc3cccc(O)c3n2)c1OC,0,168*,.,-3,1
COc1ccc2[nH]c3c(c2c1)CCN1C(=O)N([C@@H](C)C(=O)NCc2ccc(F)cc2)C(=O)[C@]31C,-1,0,-13,-3,.
O=C(O)c1ccc2c(c1)C1C(Cl)C(Sc3ccccc3[N+](=O)[O-])CC1C(c1cccc([N+](=O)[O-])c1)N2 (centres undefined),17,3,-21,43*,.
CCN(CC)S(=O)(=O)c1cc(C(=O)Nc2cccnc2Cl)ccc1Cl,.,0,-9,-1,11*
CCCCCCCCCCOC(=O)Cn1c(COc2cccc(C)c2)[n+](C)c2ccccc21,13,213*,-10,-50,4
CCCC(=O)Nc1ccc2c(c1)OC[C@@H](C)N(C(=O)c1cnccn1)C[C@H](C)[C@H](OC)CN(C)C2=O,-2,.,.,.,0
COc1cccc(C(=O)Nc2sc(C(C)C)cc2C(N)=O)c1OC,.,604*,-5,-2,5
CCOC(=O)c1sc2nc(N3CCOCC3)c3c(c2c1N)CCC3,8,-1,-23,1,.
Cc1cnccc1CN(C)Cc1cn(C)nc1-c1cccc(Cl)c1,2,-1,6,-1,1
CC(=O)N1[C@@H](CO)[C@H](c2ccccc2)C12CN(C(=O)c1ccc3c(c1)OCO3)C2,.,.,.,.,0
O=C(N/N=C/c1cn(-c2ccccc2)nc1-c1cc2ccccc2o1)c1cccnc1,.,0,-81,-3,-1
C[C@H]1CN([C@@H](C)CO)C(=O)Cc2cc(NS(=O)(=O)c3cccs3)ccc2O[C@@H]1CN(C)CC1CC1,-2,.,.,.,-1
CCCc1cn(CC[C@H]2CC[C@H](NC(=O)Nc3ccccc3F)[C@H](CO)O2)nn1,1,.,.,.,0
Cc1ccc(SC(CC(=O)c2ccc(F)cc2)C(=O)O)cc1 (centres undefined),-2,1,-16,.,-2
Cn1c(/C(C#N)=C/c2ccc(-c3ccc(S(N)(=O)=O)cc3)o2)nc2ccccc21,2,1,-20,11*,.
N#CCCCC#Cc1ccc2c(c1)COc1c3ccccc3nn1-2,-1,124*,45,-4,1
COc1ccc(-c2coc3cc(O)cc(O)c3c2=O)cc1,1,199*,-84,-1,3

# High-throughput results: PubChem, Broad Institute
